The values below come from PubChem BioAssay.

Assay [1] is described as follows: binders of probe aFSTL3 on microarray, primary screen, stem cell growth factor project, biochemical, small-molecule microarray, fluorescence 635/667 (AID 1064).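 Note: measures binding of the biotinylated anti-FSTL3 antibody to printed compounds.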 The following applies: higher = more signal.
Assay [2] can be described thus: binders from COS7 lysate, DM2A8 probe, primary screen, torsin A project, cell lysate, small-molecule microarray, fluorescence 635/667 (AID 1065). Particulars: higher = more signal, COS7 lysate expressing mutant human TOR1A.
A short description of assay [3]: binders of probe aFGF2 on microarray, primary screen, stem cell growth factor project, biochemical, small-molecule microarray, fluorescence 635/667 (AID 1067).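 Note: measures binding of biotinylated aFGF2 protein to printed compounds on slides; z-score merges feature fluorescence and signal-to-noise across triplicate slides.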 The following applies: higher = more signal.
Assay [4] can be described thus: binders of probe aFGF10 on microarray, primary screen, stem cell growth factor project, biochemical, small-molecule microarray, fluorescence 635/667 (AID 1071).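 Note: score merges 667 nm spot intensity and signal to noise from triplicate slides.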 Particulars: higher = more signal.
Assay [5] addresses Neurogenic locus notch homolog protein 2 (Homo sapiens) (UniProt Q04721). Nature of the assay: Notch2 binders on small-molecule microarrays, primary screen, biochemical, small-molecule microarray, 635 nm fluorescence, stem cell growth factors (AID 1073). Particulars: Notch2 binding, higher = more signal.
The target in assay [6] is Pro-neuregulin-1, membrane-bound isoform (Homo sapiens) (UniProt Q02297). Nature of the assay: NRG1 binders on small-molecule microarrays, primary screen, psychiatric disease protein project, biochemical, small-molecule microarray, fluorescence 635/667 (AID 1075).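 Note: score combines 667 nm spot fluorescence with signal to noise.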 The following applies: NRG1 binding, 635 nm fluorescence, higher = more signal.
Assay [7] deals with Neuregulin-1 EGF-like domain. Nature of the assay: binders of neuregulin-1 EGF-like domain, primary screen, biochemical, small-molecule microarray, 635 nm fluorescence (AID 1081).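 Note: binding of the protein to compounds printed on small-molecule microarray slides.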 The following applies: small-molecule microarray binding, higher = more signal.
Assay [8] in a line: FRG1 promoter luciferase signal modulators, primary screen, FRG1 inhibition for FSHD, cell-based, C2C12 myotubes, firefly/Renilla luciferase, luminescence (AID 1084). Particulars: higher = more signal, called active from +8 up or from −8 down.
Assay [9] is described as follows: binders of probe aFST on microarray, primary screen, stem cell growth factor project, biochemical, small-molecule microarray, fluorescence 635/667 (AID 1086).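 Note: score merges 667 nm fluorescence with signal-to-noise of each printed compound spot.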 The following applies: higher = more signal.
Assay [10] is described as follows: binders of probe aHhip on microarray, primary screen, stem cell growth factor project, biochemical, small-molecule microarray, fluorescence 635/667 (AID 1087).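 Note: score merges spot fluorescence at 667nm with spot signal to noise ratio.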 The following applies: higher = more signal.
For assay [11], the system named is PRMT1 (protein arginine N-methyltransferase 1). Nature of the assay: PRMT1 binders on small-molecule microarrays, primary screen, biochemical, small-molecule microarray, 635 nm fluorescence (AID 1088).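 Note: binding of Prmt1 protein to compounds spotted on small-molecule microarray slides.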 Particulars: small-molecule microarray binding, higher = more signal.
Assay [12] in a line: yeast growth modulation, basal conditions, primary screen, YJM789 clinical isolate, OD600, 24 h (AID 1089).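 Note: growth of clinical yeast isolate S. cerevisiae YJM 789 seeded 1000 cells per well; test concentration not given here.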 The following applies: S. cerevisiae YJM789 growth, higher = more signal, called active from +8 up or from −8 down.
A short description of assay [13]: fission yeast growth modulation, primary screen, strain 972, OD600, 24 h, no modulator (AID 1090).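 Note: basal condition with compound alone and no growth modifier present; test concentration not given here.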 The following applies: S. pombe 972 growth, higher = more signal, called active from +8 up or from −8 down.
Assay [14] is described as follows: S. cerevisiae growth modulation with rapamycin, primary screen, strain BY4716, OD600, 96 h (AID 1091). Note: test concentration not given here. Particulars: higher = more signal, called active from +8 up or from −8 down.
Assay [15] concerns the target Torsin-1A-interacting protein 2 (Homo sapiens) (UniProt Q8NFQ8). Nature of the assay: LULL1 binders on small-molecule microarray, primary screen, cell lysate, human LULL1 lysate, 635/667 nm fluorescence (AID 1092).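 Note: probe is lysate of COS7 cells overexpressing human LULL1; score merges per-feature 667 nm fluorescence with signal-to-noise.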 The following applies: hLULL1 lysate binding, 635 nm fluorescence, higher = more signal.
Assay [16] is described as follows: E. coli growth modulation, two-sided OD650, primary screen, E. coli filamentation project, strain DRC41, 24 h (AID 1093).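 Note: MC1000 strain lacking acrAB efflux and sulA so SOS filamentation is blocked; test concentration not given here.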 The following applies: OD650, 24 h, higher = more signal, called active from +8 up or from −8 down.
A short description of assay [17]: small-molecule microarray binders of probe aLefty2, primary screen, biochemical, biotinylated probe, 635/667 nm fluorescence (AID 1094).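 Note: score merges spot fluorescence near 667 nm with spot signal-to-noise ratio.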 The following applies: higher = more signal.
Assay [18] deals with Noggin (protein binding on small-molecule microarray). Nature of the assay: Noggin binders on small-molecule microarray, primary screen, biochemical, 635/667 nm fluorescence (AID 1095).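 Note: score merges 667 nm feature fluorescence with signal to noise over triplicate slides.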 Particulars: 635 nm fluorescence, higher = more signal.
Assay [19] deals with Neurogenic locus notch homolog protein 3 (Homo sapiens) (UniProt Q9UM47). Nature of the assay: NOTCH3 binders on small-molecule microarray, primary screen, biochemical, 635/667 nm fluorescence (AID 1096). The following applies: NOTCH3 binding, 635 nm fluorescence, higher = more signal.
Assay [20] is described as follows: small-molecule microarray binders of probe aEGFR, primary screen, biochemical, biotinylated probe, 635/667 nm fluorescence (AID 1097).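 Note: probe is a biotinylated anti-EGFR antibody binding compounds printed on slides; score combines fluorescence near 667 nm and signal to noise of each spot.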 Particulars: higher = more signal.

Activity calls are given as the source filed them.

Sequence of Torsin-1A-interacting protein 2 (Homo sapiens) (Q8NFQ8 whole entry, looked up): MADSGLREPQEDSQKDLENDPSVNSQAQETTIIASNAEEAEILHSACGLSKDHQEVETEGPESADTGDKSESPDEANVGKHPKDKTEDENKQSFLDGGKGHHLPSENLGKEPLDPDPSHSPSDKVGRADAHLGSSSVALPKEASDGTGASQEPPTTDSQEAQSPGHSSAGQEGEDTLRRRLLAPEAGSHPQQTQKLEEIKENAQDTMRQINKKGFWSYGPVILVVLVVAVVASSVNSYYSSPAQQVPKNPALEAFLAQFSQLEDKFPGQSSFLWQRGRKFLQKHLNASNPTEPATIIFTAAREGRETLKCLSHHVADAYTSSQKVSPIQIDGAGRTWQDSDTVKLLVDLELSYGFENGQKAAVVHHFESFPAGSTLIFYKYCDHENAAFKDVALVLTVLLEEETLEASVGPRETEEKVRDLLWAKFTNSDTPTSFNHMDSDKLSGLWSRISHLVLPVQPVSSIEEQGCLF
Sequence of Neurogenic locus notch homolog protein 2 (Homo sapiens) (Q04721 whole entry, looked up, canonical isoform): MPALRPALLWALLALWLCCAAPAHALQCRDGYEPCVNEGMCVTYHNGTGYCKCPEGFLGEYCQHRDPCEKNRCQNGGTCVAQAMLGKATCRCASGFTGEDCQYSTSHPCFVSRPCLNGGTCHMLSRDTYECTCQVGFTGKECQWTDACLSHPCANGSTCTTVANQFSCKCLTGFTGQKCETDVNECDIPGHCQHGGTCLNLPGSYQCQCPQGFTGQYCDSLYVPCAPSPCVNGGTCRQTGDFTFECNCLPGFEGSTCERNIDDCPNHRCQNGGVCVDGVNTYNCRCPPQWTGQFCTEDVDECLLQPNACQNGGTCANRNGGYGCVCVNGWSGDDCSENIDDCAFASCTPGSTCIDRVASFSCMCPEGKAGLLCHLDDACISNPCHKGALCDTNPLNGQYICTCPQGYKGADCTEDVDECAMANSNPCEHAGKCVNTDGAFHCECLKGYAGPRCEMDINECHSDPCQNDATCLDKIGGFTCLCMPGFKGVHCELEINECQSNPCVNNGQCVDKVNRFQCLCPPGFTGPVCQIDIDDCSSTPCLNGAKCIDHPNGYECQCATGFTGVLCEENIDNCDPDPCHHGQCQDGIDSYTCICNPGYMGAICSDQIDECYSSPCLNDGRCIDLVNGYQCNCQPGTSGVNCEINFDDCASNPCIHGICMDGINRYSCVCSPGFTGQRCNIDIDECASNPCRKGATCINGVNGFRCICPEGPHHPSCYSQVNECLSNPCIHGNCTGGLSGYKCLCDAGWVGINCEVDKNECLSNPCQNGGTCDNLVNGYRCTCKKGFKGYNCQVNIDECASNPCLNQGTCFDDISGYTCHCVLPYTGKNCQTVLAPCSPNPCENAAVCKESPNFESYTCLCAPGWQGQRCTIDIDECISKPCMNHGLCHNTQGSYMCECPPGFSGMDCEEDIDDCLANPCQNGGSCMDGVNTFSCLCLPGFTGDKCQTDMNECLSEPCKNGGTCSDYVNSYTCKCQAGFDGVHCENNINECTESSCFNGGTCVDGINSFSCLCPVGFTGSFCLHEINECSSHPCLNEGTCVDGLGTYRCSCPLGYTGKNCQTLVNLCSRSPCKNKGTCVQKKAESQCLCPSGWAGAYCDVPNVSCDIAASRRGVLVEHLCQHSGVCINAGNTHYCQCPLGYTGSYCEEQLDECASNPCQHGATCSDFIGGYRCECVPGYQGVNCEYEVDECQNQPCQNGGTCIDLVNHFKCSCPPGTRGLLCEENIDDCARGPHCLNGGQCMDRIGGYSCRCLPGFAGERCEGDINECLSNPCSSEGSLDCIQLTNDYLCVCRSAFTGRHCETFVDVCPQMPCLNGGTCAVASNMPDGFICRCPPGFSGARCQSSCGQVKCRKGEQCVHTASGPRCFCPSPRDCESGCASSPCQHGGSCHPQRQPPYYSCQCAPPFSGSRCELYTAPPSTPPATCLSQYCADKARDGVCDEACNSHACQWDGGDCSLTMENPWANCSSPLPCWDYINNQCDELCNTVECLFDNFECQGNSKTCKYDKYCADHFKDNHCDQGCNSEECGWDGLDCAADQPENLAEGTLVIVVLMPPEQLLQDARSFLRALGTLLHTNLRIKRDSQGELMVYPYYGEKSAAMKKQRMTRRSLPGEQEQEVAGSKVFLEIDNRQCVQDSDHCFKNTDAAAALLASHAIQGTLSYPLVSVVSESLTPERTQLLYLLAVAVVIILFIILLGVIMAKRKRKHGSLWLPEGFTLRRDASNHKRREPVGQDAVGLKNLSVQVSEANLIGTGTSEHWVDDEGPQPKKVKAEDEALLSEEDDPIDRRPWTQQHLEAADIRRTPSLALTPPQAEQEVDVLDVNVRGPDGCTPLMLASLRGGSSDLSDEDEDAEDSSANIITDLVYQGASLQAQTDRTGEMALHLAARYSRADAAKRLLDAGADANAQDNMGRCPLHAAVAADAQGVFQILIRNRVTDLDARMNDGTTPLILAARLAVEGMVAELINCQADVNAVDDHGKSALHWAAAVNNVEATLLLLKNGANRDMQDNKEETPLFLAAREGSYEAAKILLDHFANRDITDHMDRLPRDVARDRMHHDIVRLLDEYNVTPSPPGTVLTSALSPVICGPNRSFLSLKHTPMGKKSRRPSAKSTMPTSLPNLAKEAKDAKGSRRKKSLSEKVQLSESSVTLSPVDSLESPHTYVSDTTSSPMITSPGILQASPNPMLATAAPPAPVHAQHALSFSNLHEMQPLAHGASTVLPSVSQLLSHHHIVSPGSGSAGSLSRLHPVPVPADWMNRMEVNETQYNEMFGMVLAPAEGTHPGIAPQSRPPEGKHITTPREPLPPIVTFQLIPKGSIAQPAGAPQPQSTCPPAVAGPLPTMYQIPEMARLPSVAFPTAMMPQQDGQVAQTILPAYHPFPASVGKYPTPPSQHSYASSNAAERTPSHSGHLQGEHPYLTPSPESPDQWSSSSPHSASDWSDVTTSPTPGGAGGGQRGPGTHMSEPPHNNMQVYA
Sequence of Pro-neuregulin-1, membrane-bound isoform (Homo sapiens) (Q02297 whole entry, looked up, the tested form may be a part, canonical isoform): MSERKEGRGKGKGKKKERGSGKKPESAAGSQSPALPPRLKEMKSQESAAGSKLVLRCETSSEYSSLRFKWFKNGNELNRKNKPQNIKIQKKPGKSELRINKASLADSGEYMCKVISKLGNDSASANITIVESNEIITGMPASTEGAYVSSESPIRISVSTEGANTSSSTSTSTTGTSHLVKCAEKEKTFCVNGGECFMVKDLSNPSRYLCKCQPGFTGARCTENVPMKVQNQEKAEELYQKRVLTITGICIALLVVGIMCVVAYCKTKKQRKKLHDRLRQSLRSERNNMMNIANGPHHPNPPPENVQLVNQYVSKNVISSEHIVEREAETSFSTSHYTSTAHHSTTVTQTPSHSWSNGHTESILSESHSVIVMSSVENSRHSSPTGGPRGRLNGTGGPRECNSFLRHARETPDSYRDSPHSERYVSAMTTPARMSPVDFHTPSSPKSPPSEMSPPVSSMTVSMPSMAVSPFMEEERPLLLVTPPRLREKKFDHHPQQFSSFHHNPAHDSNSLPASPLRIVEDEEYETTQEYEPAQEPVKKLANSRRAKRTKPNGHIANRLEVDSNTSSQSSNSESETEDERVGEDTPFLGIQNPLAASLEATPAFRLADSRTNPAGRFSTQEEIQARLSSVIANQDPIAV

In the case of `COC(=O)C/C=C/C[C@]1(O)C(=O)N(C)c2ccccc21`, the composite z-score is -0.408 in [1]; 0.598 in assay [2]; -0.148 in assay [3]; -0.294 in [4]; 0.223 in [5]; -0.419 in [6]. For the same molecule, the composite z-score in [7] was 0.797; in [9] it was 0.164; in assay [10], -0.0708; in [11], 0.756; in assay [15], 0.423; in assay [17] it was -0.186. Also, the composite z-score in assay [18] was 0.739; in [19] it was 0.434; in assay [20], -0.0805. The z-score was -1.59 (inactive) in [8]; -1.73 (inactive) in assay [12]; -1.35 (inactive) in assay [13]; -1.02 (inactive) in assay [14]; 1.48 (inactive) in assay [16].

Consider `COc1cc2c(cc1O)C=[N+](Cc1sc3ccccc3c1Cl)CC2`, for which the composite z-score was 0.172 in assay [1]; -0.0743 in [2]; -0.0999 in assay [3]; 0.1 in assay [4]; 1.06 in assay [5]; -0.102 in assay [6]. Besides, the composite z-score is 1.48 in [7]; -0.161 in assay [9]; 0.0178 in assay [10]; 0.286 in assay [11]; -0.0121 in assay [15]; 0.0216 in assay [17]. In addition, the composite z-score is 0.346 in [18], -0.119 in assay [19] and -0.126 in assay [20]. Moreover, the z-score in assay [8] was 0.432 (inactive); in [12], -1.02 (inactive); in [13], -15.5 (active); in [14], -1.31 (inactive); in [16], 0.461 (inactive).

Turning to `CC(C)C(CO)N1C(=O)[C@@H]2C3C(=O)OCCC/C=C\[C@H]3OC23C=CCN(Cn2nnc4ccccc42)C(=O)[C@@H]13` (stereo not given in full), the composite z-score was 0.314 in assay [1]; -0.665 in assay [2]; -0.148 in assay [3]; -0.323 in assay [4]; -0.72 in assay [5]; 1.88 in assay [6]. Also, the composite z-score in assay [7] was 0.476; in assay [9], 0.013; in assay [10] it was -0.306; in [11] it was 0.828; in [15] it was 3.72; in [17] it was -0.159. Besides, the composite z-score is -0.421 in [18], 0.144 in assay [19] and -0.268 in assay [20]. The z-score in assay [8] is 0.0182 (inactive); in [12] it was 0.0005 (inactive); in assay [13], -0.299 (inactive); in assay [14] it was 0.0668 (inactive); in assay [16] it was 0.167 (inactive).

In the case of `CN(C)C(=O)[C@]1(Cc2ccccc2CN=[N+]=[N-])N=C(c2ccc(OCCCO)cc2)O[C@@H]1c1ccccc1`, the composite z-score was 0.168 in assay [1]; -0.242 in assay [2]; 0.0577 in assay [3]; 0.863 in assay [4]; 0.666 in assay [5]; 1.62 in assay [6]. The composite z-score was 0.96 in [7]; 0.694 in [9]; -0.0618 in assay [10]; 1.57 in assay [11]; 3.29 in assay [15]; -0.0352 in assay [17]. The composite z-score turned out to be 0.104 in assay [18], 0.439 in assay [19] and 0.0958 in assay [20]. Besides, the z-score in assay [8] is -3.49 (inactive); in assay [12] it was -0.545 (inactive); in [13], -1.07 (inactive); in [14], 20.8 (active); in [16] it was -0.915 (inactive).

As for `Cc1ccc(N2C(=O)c3ccccc3[C@@H](C(=O)NCCCN(C)C)[C@@H]2c2ccc(CO)cc2)nc1`, the composite z-score in assay [1] is 1.36; in assay [2], -0.538; in assay [3], 0.111; in [4], -0.533; in assay [5] it was -0.854; in assay [6], 1.02. Further, the composite z-score in assay [7] was 1.44; in assay [9] it was 0.282; in assay [10] it was -0.757; in assay [11], 0.0027; in assay [15] it was -0.732; in assay [17], 0.186. The results for the composite z-score in [18], in [19] and in assay [20] were -0.572, -0.916 and 0.576, respectively. Moreover, the z-score in [8] is 0.298 (inactive); in assay [12], -0.292 (inactive); in assay [13], -0.636 (inactive); in assay [14] it was -0.81 (inactive); in assay [16], 0.213 (inactive).
